{"source": "paper PMC7819943", "about": "“Rice protein-binding microarrays: a tool to detect cis-acting elements near promoter regions in rice”", "note": "Over roughly 68,000 sequences, “fluorescence intensity (a.u.)” has its median near 9,100; the highest 2% begin near 16,000. The sample holds the highest values, similar sequences and a random draw of the others, so the mix is not that of the screen.", "data": [{"target": "OsWRKY34 (Oryza sativa, UniProt Q0JBA9 1-250)", "sequence (Q0JBA9 entry or part of it)": "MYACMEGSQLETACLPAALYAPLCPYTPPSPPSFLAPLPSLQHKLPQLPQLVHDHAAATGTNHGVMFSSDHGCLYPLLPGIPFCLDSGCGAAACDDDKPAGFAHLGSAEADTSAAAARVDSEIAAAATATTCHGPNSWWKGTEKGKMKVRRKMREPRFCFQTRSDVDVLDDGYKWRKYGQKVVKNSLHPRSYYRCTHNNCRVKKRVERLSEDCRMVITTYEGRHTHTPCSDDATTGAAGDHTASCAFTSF", "assay": "protein-binding microarray (RPBM); PBS, 2% BSA, 51.3 ng/ul salmon testes DNA, 50 uM zinc acetate, 200 nM TF, 25 C, 1 h; high values mean tight binding", "settings": "protein: recombinant; tags: N-terminal polyhistidine and DsRed monomer fusion (pET32a); label: CyDye5-dUTP incorporated in the synthesized complementary strand; 3' TTTTT single-stranded linker to array surface; dsDNA, one strand shown", "in_short": "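Binding signal is reported as fluorescence intensity per feature (arbitrary units) from an Axon 4000B scanner. Incubation used 200 nM of each Ni–NTA-purified, N-terminally polyhistidine- and DsRed-fused transcription factor from E. coli BL21-CodonPlus on a double-stranded custom Agilent array for 1 h at 25 °C, with 50 µM zinc acetate in the buffer, followed by washing.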", "values": [{"sequence": "GTTTTGAAAGGTATTGTTGGGTAGTAATAGGCTTCATCTTCGGAGTCACCTAGTGCAG", "binding signal": "10200 fluorescence intensity (a.u.)"}, {"sequence": "CCCGTCAACGCCACCTCACCGTTGACGTTGCCACTCTCTTCGGAGTCACCTAGTGCAG", "binding signal": "16800 fluorescence intensity (a.u.)"}, {"sequence": "GCGGATGGAATGGCAAGGGAGGAAACTGGTGGGGTGGGAGCGGAGTCACCTAGTGCAG", "binding signal": "8960 fluorescence intensity (a.u.)"}, {"sequence": "CGCCGCCGCCCTCACCCTCGCCGCCGCGCATCCCGCGGTCCGGAGTCACCTAGTGCAG", "binding signal": "8120 fluorescence intensity (a.u.)"}, {"sequence": "CTAAATATTTAACGCTGTTGACTTTTTAAAACATATTTGACGGAGTCACCTAGTGCAG", "binding signal": "9280 fluorescence intensity (a.u.)"}, {"sequence": "TAGGAGGTGGCGGCCGGTGGTGGCGGATCCGGCGGCGGGGCGGAGTCACCTAGTGCAG", "binding signal": "8840 fluorescence intensity (a.u.)"}, {"sequence": "CGCTGATTGGGTTGGGTCGGGTTAGCTTTGGTTTCAATGCCGGAGTCACCTAGTGCAG", "binding signal": "11200 fluorescence intensity (a.u.)"}, {"sequence": "GAGGTGACGCTGCCGCCGGCGGTGGGCGGAGTGGGAGGGGCGGAGTCACCTAGTGCAG", "binding signal": "8390 fluorescence intensity (a.u.)"}, {"sequence": "AAAATCTCCTACTAGCTCACTTCACAATGGATCAAACAAACGGAGTCACCTAGTGCAG", "binding signal": "8230 fluorescence intensity (a.u.)"}, {"sequence": "AACTAACTGGCACGCCCTCATATCACCAACCTTTGGACCTCGGAGTCACCTAGTGCAG", "binding signal": "8560 fluorescence intensity (a.u.)"}, {"sequence": "GTGGGTGGTGGTTTTTTTTTCCTTTTTCCTGGTTACGACCCGGAGTCACCTAGTGCAG", "binding signal": "23700 fluorescence intensity (a.u.)"}, {"sequence": "ACCACCACCCTGATGGATCTTGGCTCTAGCTCCTGGTTTTCGGAGTCACCTAGTGCAG", "binding signal": "8110 fluorescence intensity (a.u.)"}, {"sequence": "GTGCTTGTGTGGCGCGTGTGCTTGTCACAGACTCTGCTCCCGGAGTCACCTAGTGCAG", "binding signal": "8660 fluorescence intensity (a.u.)"}, {"sequence": "GTCGATGTGTCTTTTGTGTGTAGTTCTTGTAATTGTTGTGCGGAGTCACCTAGTGCAG", "binding signal": "8220 fluorescence intensity (a.u.)"}, {"sequence": "GGGTTGATTTTGCTTCCTGCATCCCAGCGACATCGCCCAACGGAGTCACCTAGTGCAG", "binding signal": "11500 fluorescence intensity (a.u.)"}, {"sequence": "CCTGTGCGTGGTCGGGTTAATTTGTCAGTCTGTCACTTACCGGAGTCACCTAGTGCAG", "binding signal": "10200 fluorescence intensity (a.u.)"}, {"sequence": "GTGCTCATCCGCCTCCTCGGGTCGTCTCCATCGACCTCCTCGGAGTCACCTAGTGCAG", "binding signal": "9120 fluorescence intensity (a.u.)"}, {"sequence": "TTAATAGATGACGCCGTTGATTTTTTCTCACATGTTTGACCGGAGTCACCTAGTGCAG", "binding signal": "11600 fluorescence intensity (a.u.)"}, {"sequence": "GTTTACTCCAAGATTCACATTTGACTTTCTTATGCCATAGCGGAGTCACCTAGTGCAG", "binding signal": "9170 fluorescence intensity (a.u.)"}, {"sequence": "ATAGATGACGCTGTTGATTTTTTTCTCACATGTTTGACCACGGAGTCACCTAGTGCAG", "binding signal": "10400 fluorescence intensity (a.u.)"}, {"sequence": "TTTGTTTTTTAATAGATGACGCTGTTGACTTTTTCTCACGCGGAGTCACCTAGTGCAG", "binding signal": "14200 fluorescence intensity (a.u.)"}, {"sequence": "CTCCATTTAACAGATGACGTCGTTGACTTTTTCTTACATGCGGAGTCACCTAGTGCAG", "binding signal": "26900 fluorescence intensity (a.u.)"}, {"sequence": "TTTTTAATAGATGACGCCGTTGACTTTTTCTCACATGTTTCGGAGTCACCTAGTGCAG", "binding signal": "34300 fluorescence intensity (a.u.)"}, {"sequence": "TAATAGATGACGCCGTTGACTTTTTCTCACATGTTTGACCCGGAGTCACCTAGTGCAG", "binding signal": "33000 fluorescence intensity (a.u.)"}, {"sequence": "TTTTTAATAGATGACGCTGTTGACTTTTTCCCACATGTTTCGGAGTCACCTAGTGCAG", "binding signal": "24200 fluorescence intensity (a.u.)"}, {"sequence": "TTTTTTAATAGATGACGCCGTTGACCTTTTCTCACATGTTCGGAGTCACCTAGTGCAG", "binding signal": "15100 fluorescence intensity (a.u.)"}, {"sequence": "ATAGATGACGCCGTTAACTTTTTCTCACATGTTTAACCATCGGAGTCACCTAGTGCAG", "binding signal": "10200 fluorescence intensity (a.u.)"}, {"sequence": "TGTTGACTTTTTAGTACATATTTAACCATTTGTCTTATTACGGAGTCACCTAGTGCAG", "binding signal": "14900 fluorescence intensity (a.u.)"}]}]}
